Measurements as given in PubChem BioAssay.

Test: probe aDKK1 binding to arrayed compounds – biochemical, biotinylated probe, 635/667 nm fluorescence, primary screen (AID 1099);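 also: score merges 667nm spot fluorescence with signal to noise across triplicate slides; reference of the scale not given here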
Conditions: small-molecule microarray, higher = more signal

| SMILES | composite z-score |
| --- | --- |
| COC(=O)C(CC#Cc1ccc2c(c1)[C@]1(C(=O)N2)[C@H](C(=O)O)[C@H]2C(=O)O[C@H](c3ccccc3)[C@H](c3ccccc3)N2[C@@H]1c1ccc(O)cc1)C(=O)OC | -0.0082 |
| COCCOC(=O)N1C(=O)[C@@]2(c3cc(C#Cc4ccc(OC)cc4)ccc31)[C@H](c1ccc(O)cc1)N1[C@H](c3ccccc3)[C@H](c3ccccc3)OC(=O)[C@H]1[C@@H]2C(=O)NC[C@H](O)c1ccccc1 | -0.0755 |
| CN1C(=O)C2C=CC(C(O)c3cccs3)N(Nc3ccccc3)C2C1=O (configuration not stated) | 0.168 |
| CC(C)(C)OC(=O)CC[C@@]1(C(=O)NCC(O)CO)N=C(c2ccc(OCCCO)cc2)O[C@@H]1c1ccccc1N=[N+]=[N-] (some centres not stated) | 0.836 |
| C[C@@H]1ON(c2cccc(C(=O)OC(C)(C)C)c2)[C@H](c2ccc(Br)cc2)[C@H]1C(=O)N1C(=O)OC[C@H]1Cc1ccccc1 | -0.155 |
| COc1ccc(C(=O)Nc2ccc(CN3C(=O)[C@@]4(O[C@@H](CCn5cc([C@H](O)c6ccccc6)nn5)[C@H]([Si](C)(C)c5ccc(OC)cc5)[C@H]4C)c4ccccc43)cc2)cc1 | -0.0682 |
| CC(C)c1ccc(NN2C(C(O)c3cc(C(F)(F)F)cc(C(F)(F)F)c3)C=CC3C(=O)N(c4ccccc4)C(=O)C32)cc1 (configuration not stated) | 0.74 |
